In general, inhibition refers to the relative decrease from the control value, in per cent.

About 370 (0.17%) of roughly 220,000 compounds were called active. What follows is part of a selection rich in actives, with near analogues and random picks from the rest. A number with no mark means an inactive call.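 The calls were made as follows: active = inhibition above the mean inhibition of all tested compounds plus 3 SD, set separately per screening campaign (cut at about 2.9% in these data); inactive = the rest.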

The values that follow come from PubChem BioAssay AID1416 (The Scripps Research Institute Molecular Screening Center, 2008).

Chain of Eukaryotic translation initiation factor 2-alpha kinase 3 (Homo sapiens) (Q9NZJ5 whole entry, looked up, the tested form may be a part): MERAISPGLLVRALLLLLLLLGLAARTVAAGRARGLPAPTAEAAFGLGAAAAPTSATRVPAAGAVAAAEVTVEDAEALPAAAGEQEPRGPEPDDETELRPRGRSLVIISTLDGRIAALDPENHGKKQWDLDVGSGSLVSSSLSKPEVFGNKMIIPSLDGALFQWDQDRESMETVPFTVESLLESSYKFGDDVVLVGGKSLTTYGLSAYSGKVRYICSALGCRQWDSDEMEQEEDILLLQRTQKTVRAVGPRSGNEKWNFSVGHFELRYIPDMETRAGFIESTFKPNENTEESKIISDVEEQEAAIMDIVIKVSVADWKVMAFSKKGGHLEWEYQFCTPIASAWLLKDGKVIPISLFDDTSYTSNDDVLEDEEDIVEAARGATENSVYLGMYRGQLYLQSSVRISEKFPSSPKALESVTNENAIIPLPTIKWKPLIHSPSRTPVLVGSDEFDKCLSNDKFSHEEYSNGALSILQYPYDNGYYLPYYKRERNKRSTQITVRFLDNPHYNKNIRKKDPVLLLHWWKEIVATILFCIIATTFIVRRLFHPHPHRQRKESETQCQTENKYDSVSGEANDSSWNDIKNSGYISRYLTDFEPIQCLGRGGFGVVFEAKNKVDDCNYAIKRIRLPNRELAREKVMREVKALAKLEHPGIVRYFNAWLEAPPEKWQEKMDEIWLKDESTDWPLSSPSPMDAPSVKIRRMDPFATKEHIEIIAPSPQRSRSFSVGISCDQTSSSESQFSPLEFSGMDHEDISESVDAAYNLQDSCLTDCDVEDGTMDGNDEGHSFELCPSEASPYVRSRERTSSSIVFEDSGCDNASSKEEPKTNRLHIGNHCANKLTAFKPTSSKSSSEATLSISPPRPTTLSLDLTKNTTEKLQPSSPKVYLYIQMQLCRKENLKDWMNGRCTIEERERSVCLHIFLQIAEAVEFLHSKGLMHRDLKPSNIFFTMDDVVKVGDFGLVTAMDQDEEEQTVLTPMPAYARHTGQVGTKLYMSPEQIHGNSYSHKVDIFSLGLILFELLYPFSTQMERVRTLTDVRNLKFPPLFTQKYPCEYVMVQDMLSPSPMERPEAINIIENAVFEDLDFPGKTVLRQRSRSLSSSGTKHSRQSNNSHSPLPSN

The assay addresses Eukaryotic translation initiation factor 2-alpha kinase 3 (Homo sapiens) (UniProt Q9NZJ5). In words: block of dimerizer-induced PERK translation repression, primary screen, PERK inhibitor project, CHO PERK-DD cells, SEAP luminescence, HTS (AID 1416).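 Also: PERK kinase domain activated by AP20187 dimerizer at 100 nM; 0% = DMSO with dimerizer and 100% = rapamycin at 8.4 µM.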 Conditions: CHO PERK-DD fusion, SEAP luminescence translation reporter; at 5.6 µM; stronger effect = higher value.
For `N#CC1=C(N)N(c2ccc(F)cc2)C(=O)C1`, the inhibition is 0.76%.

For `O=C(Cn1cnc2ccccc21)N/N=C/c1ccco1`, the inhibition was -0.07%.

`CCC(C)OC(=O)C(C)Oc1ccc(-c2ccccc2)cc1` (stereo not drawn): the inhibition was -0.27%.

In the case of `Cc1cccc(C)c1NC(=S)N(Cc1cccnc1)Cc1ccccc1Cl`, the inhibition was -0.05%.

For `COc1ccc(NC(=S)Nc2ccc(S(N)(=O)=O)cc2)c(C)c1`, the inhibition was 1.02%.

In the case of `CCOc1ccc(/C=N/NC(=O)CSc2ccccn2)cc1O`, the inhibition is -0.92%.

Regarding `Cc1nnc(SCC(=O)Nn2cnnc2)s1`, the inhibition is 0.16%.

On to `COc1ccccc1CN(C)C(=O)C1(c2ccc(Cl)cc2)CC1`, for which the inhibition is 0.49%.

As to `COc1ccc(C(F)(F)F)cc1N/C=C\c1nnnn1-c1ccc(C)cc1`, the inhibition was 1.24%.

As for `Cc1ccc(S(=O)(=O)Cc2cc(-c3ccc(Cl)cc3)no2)cc1`, the inhibition was 0.87%.

For `CCOC(=O)CSc1nc2sc3c(c2c(=O)[nH]1)CC(C)(C)OC3`, the inhibition was 2.96% (active).

For `O=C(NNC(=O)C1CCN(c2ncccn2)CC1)c1ccccc1`, the inhibition is 1.78%.

For the compound `CC(=O)NCc1ccc(S(=O)(=O)NC2CCN(Cc3ccccc3)CC2)cc1`, the inhibition is 1.04%.

Take `COc1ccc2[nH]c(=O)c(CNc3ccc(C)c(C)c3)cc2c1`: the inhibition was 0.88%.

`Cc1ccccc1-n1nc(C)c2cc(C(=O)NC3CC3)sc21`: the inhibition is -1.39%.

In the case of `C[C@H](NC(=O)NCCc1ccccc1)C(=O)O`, the inhibition was 1.63%.

Take `Cc1nnc(SCC(=O)NC2CCCC2)s1`: the inhibition is 3.36% (active).

On to `COc1c(N2CCN(C(=S)Nc3ccccc3F)C(C)C2)c(F)cc2c(=O)c(C(=O)O)cn(C3CC3)c12` (stereo not drawn), for which the inhibition was 1.87%.

Consider `O=[N+]([O-])c1ccc2c(c1)C(O)n1nc(-c3ccccc3)nc1S2` (stereo not drawn), for which the inhibition is 1.41%.

Take `COc1cc(C(=O)N2CCN(C/C=C/c3ccccc3)CC2)cc(OC)c1C`: the inhibition was -0.57%.

For the compound `Cc1c(C(=O)N(Cc2ccccc2)Cc2cccnc2)cnn1-c1ccc(F)cc1`, the inhibition is -0.72%.

Regarding `O=C(Nc1cccc(F)c1)N1C2CCC1CC(O)(c1cccnc1)C2` (stereo not drawn), the inhibition is 0.63%.

Consider `CC(C)CNC(=O)C(=O)Nc1ccc(N(C)C)cc1`, for which the inhibition was 0.89%.

As for `O=C(Nc1ccc(Cl)cc1)OCc1cc(-c2ccccc2)on1`, the inhibition is 0.13%.

For `O=S(=O)(NCC1OCCc2ccccc21)c1ccccc1` (stereo not drawn), the inhibition was 0.47%.

`O=C1c2ccccc2C(=O)c2c1cccc2N1CCN(CCO)CC1`: the inhibition was -0.7%.

In the case of `NCC(=O)c1cccc2ccc[n+]([O-])c12`, the inhibition is -0.12%.

`CC(=O)NCC(=O)N(Cc1ccco1)C1(C(=O)NC2CCCC2)CCCCC1`: the inhibition was 0.44%.
